HTT prom inh – inhibits huntingtin promoter activity. HEK293 HTT promoter firefly luciferase reporter, 24 h. AID 1508623. actives 0.93% (n = 48,000). Potency, µM (series often up to 57.5 µM), hits mostly inhibitors; further: nearly all actives have a fitted effect of over 50% in size
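Luminescence was read after Dual-Glo reagent and a 10 min room-temperature incubation. Values were normalized to vehicle (0% activity) and zero RLU (-100% activity). Reporter HEK293 cells had been exposed to compounds (up to 57.5 uM final) for 24 h.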
GPR32 ag – GPR32 (DRV1) agonism, beta-arrestin recruitment; CHO-K1 GPR32 beta-arrestin PathHunter luminescence, 90 min; zero percent set by DMSO-only wells; activation, % at 76.9 µM; actives 2.5% (n = 48,000); AID 1346428;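 active means activation of at least 60% and not above a set upper limit, about 1 call in 100 departs from these limits; inconclusive means activation of 40% to 60%, or above that upper limit; inactive means activation under 40%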
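Engineered CHO-K1 line co-expressing GPR32-ProLink and EA-beta-arrestin. Compound treatment lasted 90 min at 37 °C. Luminescence was recorded after 1 h with substrate at ambient temperature, relative to DMSO basal wells.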
HTT-AS act – activators of huntingtin-antisense promoter activity; HEK293 HTT-AS promoter firefly luciferase reporter, 24 h; response scale: percent change from vehicle, -100% = no light; Potency, µM (doses to about 57.5 µM), most hits filed as activators; actives 0.24% (n = 48,000); further: nearly all actives have a fitted effect of over 55% in size
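HEK293 luciferase promoter-reporter cells (2,500/well) plated 24 h, then compounds added at up to 57.5 uM final for 24 h at 37 °C. Firefly luminescence by Dual-Glo, normalized to vehicle (0%) and zero RLU (-100%).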
NTMT1 inh – NTMT1 methyltransferase inhibition | Q9BV86 | NTMT1 MTase-Glo SAH luminescence, purified enzyme | Potency, µM (doses to about 114 µM), usual class: inhibitors | actives 2.5% (n = 59,000) | AID 1645870; further: nearly all actives have a fitted effect of over 65% in size
Target sequence (Q9BV86 whole entry, looked up): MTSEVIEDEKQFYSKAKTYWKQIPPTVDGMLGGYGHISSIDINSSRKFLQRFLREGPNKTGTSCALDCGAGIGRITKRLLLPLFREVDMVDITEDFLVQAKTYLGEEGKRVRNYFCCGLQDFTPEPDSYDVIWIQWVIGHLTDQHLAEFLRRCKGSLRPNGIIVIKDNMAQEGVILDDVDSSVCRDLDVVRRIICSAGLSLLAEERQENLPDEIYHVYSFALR
GALC G270D up – raises human GALC G270D mutant activity in cells | P54803 | 145M-Twi-hGALC-G270D cells (Twitcher mouse brain line with human GALC G270D), HMU-beta-Gal fluorescence, 48 h | Potency, µM (top dose mostly 57.5 µM), hits mostly activators | actives 0.1% (n = 45,000); further: nearly all actives have a fitted effect of over 65% in size
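Fluorogenic HMU-b-Gal hydrolysis (0.1 mM final, pH 5.2 citrate-phosphate with 1 mg/mL sodium taurocholate; carbonate stop buffer) measures mutant GALC activity after compound treatment of live 145M-Twi Twitcher brain cells stably carrying human GALC-G270D, with wild-type GALC line alongside; activation sought.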
FH mod – Identification of activators of human fumarate hydratase by quantitative high-throughput screening; FH coupled MDH/diaphorase resazurin fluorescence, 15 min; Potency, µM (series often up to 79.9 µM), actives largely listed as inhibitors; actives 0.22% (n = 54,000); Fumarate hydratase, mitochondrial (Homo sapiens), P07954; further: the screen sought activators but most active calls are inhibition curves; nearly all actives have a fitted effect of over 45% in size
Target sequence (P07954 whole entry, looked up): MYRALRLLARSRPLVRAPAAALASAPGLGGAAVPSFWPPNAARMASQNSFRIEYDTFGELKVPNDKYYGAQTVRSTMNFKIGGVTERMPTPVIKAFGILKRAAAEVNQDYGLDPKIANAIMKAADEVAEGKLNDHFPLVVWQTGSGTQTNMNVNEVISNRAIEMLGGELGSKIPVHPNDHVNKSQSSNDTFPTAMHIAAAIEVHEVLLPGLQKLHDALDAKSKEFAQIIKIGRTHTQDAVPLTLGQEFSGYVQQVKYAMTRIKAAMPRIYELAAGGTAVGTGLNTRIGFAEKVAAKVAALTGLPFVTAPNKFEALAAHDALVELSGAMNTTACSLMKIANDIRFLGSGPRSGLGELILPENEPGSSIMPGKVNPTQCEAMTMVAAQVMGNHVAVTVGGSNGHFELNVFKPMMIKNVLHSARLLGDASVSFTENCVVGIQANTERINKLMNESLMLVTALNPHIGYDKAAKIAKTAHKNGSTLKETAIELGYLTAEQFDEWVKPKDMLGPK
A number is an active result; i = inactive; ? = inconclusive; nt = not tested or not shown; ! = not active in a repeat; [ ] = remark or other dose. Rows were chosen to be rich in hits. Some 4.7% of all compounds tested hit in one or more screens of this group. Unless noted, the call rests on the fitted dose curve; in most records, active means well fitted curve in the direction sought with a large enough effect; inconclusive means small, poorly fitted or top-dose-only effect, or another doubt; inactive means no such curve, though single readings can be large; an effect the other way counts as inactive or inconclusive.

SMILES | HTT prom inh | GPR32 ag | HTT-AS act | NTMT1 inh | GALC G270D up | FH mod
CC(C)(C)c1ccc(S(=O)(=O)N2CCC(c3ccncc3)CC2)cc1 | 16µM | i | i | i | i | i
Cc1ncsc1-c1ccc([C@H](C)NC(=O)[C@@H]2C[C@@H](O)CN2C(=O)[C@@H](NC(=O)COCCCOCCNC(=O)C[C@@H]2N=C(c3ccc(Cl)cc3)c3c(sc(C)c3C)-n3c(C)nnc32)C(C)(C)C)cc1 | nt | nt | nt | i | nt | nt
COc1cc(O)c(C(CC(=O)N2CCN(c3ccc(F)cc3)CC2)c2ccc3c(c2)OCO3)c(OC)c1 (stereo not given) | nt | nt | nt | i | nt | nt
O=C(NCC1CCCO1)c1c[nH]c2ccc(S(=O)(=O)Nc3ccc(F)cc3F)cc2c1=O (stereo not given) | i | i | i | i | i | i
COc1ccc(C(=O)c2sc3nc(-c4ccc(F)cc4)ccc3c2N)cc1 | i | 98 | i | i | i | i
Cc1cnc(-c2ccccc2C(C)C)nc1NC(C)c1ccc(-c2cccnc2)cc1 (stereo not given) | nt | nt | nt | i | nt | nt
CCNC(=O)N1CCCN(c2ccc(C(=O)NCCc3ccc(Cl)cc3Cl)cc2NC(=O)c2cccc(Cl)c2)CC1 | nt | nt | nt | i | nt | i
CCC(C)NC(=O)c1ccc2c(c1)sc1nc(-c3ccc(OC)cc3)cn12 (stereo not given) | i | 80.5 | i | i | i | i
Cc1cccc(C(=O)Nc2cc3nn(-c4ccc(C(C)C)cc4)nc3cc2C)c1 | i | 102 | i | i | i | i
O=C([C@H](Cc1ccc(O[S+](=O)([O-])c2cccnc2)cc1)N[S+](=O)([O-])c1cccc2cnccc12)N1CCN(c2ccccc2)CC1 | nt | nt | nt | i | nt | nt
CCOc1ccccc1Nc1nc2ccccc2nc1NS(=O)(=O)c1ccc(Cl)cc1 | i | 67.1 | i | i | i | i
CCOc1ccc(NC(=O)CSc2cn(CCNC(=O)c3ccccc3F)c3ccccc23)cc1 | i | i | i | i | i | i
Cc1ccc(-c2ccc(CCC(=O)O)n2-c2cccc(O)c2)cc1 | i | i | i | 79µM | i | i
CCCCN(C)CC(O)Cn1cc(/C=C/C(=O)c2ccc(Br)cc2)c2ccccc21 (stereo not given) | i | 74 | i | i | ? | i
COc1ccc(C(=O)NC(c2ccc(Cl)cc2)c2cc(Cl)c3cccnc3c2O)cc1 (stereo not given) | 18µM | i | i | i | i | i
COc1cccc(CNC(=O)c2ccc(-c3nc(CS(=O)(=O)c4ccccc4)c(C)o3)cc2)c1 | ? | i | i | i | i | i
COc1cc(O)c(C(=O)O)c(CCc2ccccc2)c1 | nt | nt | nt | i | nt | i
O=C1/C(=C/c2ccc(O)c(O)c2)Oc2ccccc21 | nt | nt | nt | 28µM | nt | ?
Cc1ccc(-n2[nH]c(C)c(N=Nc3cccc(-c4cccc(C(=O)O)c4)c3O)c2=O)cc1C | i | i | i | 35µM! | i | ?
O=C1CCCC2=C1C(c1cccnc1Br)N=C(Nc1nc3ccccc3o1)N2 (stereo not given) | nt | nt | nt | i | nt | nt
CCCCCN=C(N)N/N=C/c1c[nH]c2ccc(OC)cc12 | ? | 73 | i | ? | i | i
CCc1ccc(OCC(=O)Nc2ccc(Cl)c(-c3nc4ncccc4o3)c2)cc1 | i | 118 | ? | i | i | i
C[C@H](NC(=O)OC(C)(C)C)c1nnc(SCc2ccc(Cl)cc2Cl)o1 | ? | ? | i | i | i | i
COc1cccc(CN2CCc3nc(N4CCN(c5ncccn5)CC4)ncc3C2)c1 | 25µM | i | i | i | i | i
CC1Cc2ccccc2N1S(=O)(=O)c1nnc(NC(=O)c2cccc(F)c2)s1 (stereo not given) | 25µM | i | i | i | i | i
SMILES | HTT prom inh | GPR32 ag | HTT-AS act | NTMT1 inh | GALC G270D up | FH mod
C[C@H](Nc1nc(N[C@H](C)C(F)(F)F)nc(-c2cccc(Cl)n2)n1)C(F)(F)F | nt | nt | nt | i | nt | nt
O=C(NCc1ccccc1Cl)C1CCC(CNS(=O)(=O)c2ccc(Br)s2)CC1 (stereo not given) | i | 98.2 | i | ? | i | i
c1cc(-c2cnn3cc(-c4ccc(OCCN5CCCCC5)cc4)cnc23)ccn1 | i | nt | i | 34µM! | nt | i
CCc1c[nH]c2ncnc(N3CC[C@](N)(CNC(=O)c4ccc(F)cc4F)C3)c12 | nt | nt | nt | i | nt | i
N#Cc1ccc(Cn2cncc2CN2CCN(c3cccc(Cl)c3)C(=O)C2)cc1 | nt | nt | nt | i | nt | nt
Oc1c(I)cc(I)c2cccnc12 | i | i | i | i | i | i
Cc1cccc(NC(=O)c2sc3nc4c(cc3c2N)CN(C(C)C)CC4)c1 | ? | i | i | ? | i | i
Cc1ccc(C(N)=O)cc1Nc1nccc(-c2cn(C(C)C)c3cnccc23)n1 | ? | nt | i | 11µM | nt | i
Cc1nnc(Nc2sc3c(c2-c2nc4ccccc4s2)CCNC3)o1 | nt | nt | nt | i | nt | nt
Cc1cc(NC(=O)c2cc(Cl)ccc2Cl)ccc1-c1cc2ccccc2oc1=O | 10µM | i | i | i | i | i
CCc1ccc(CNC(=O)C2CCN(C(=O)c3ccc(-n4c(C)cc5ccccc54)s3)CC2)cc1 | ? | i | i | i | i | i
O=C(Nc1cccc(Br)c1)Nc1nc2c(s1)CCCCCC2 | i | 113 | i | i | i | i
COc1ccc(CNc2ncnc3onc(C)c23)cc1 | ? | i | i | i | i | i
CC1CCC2(C(=O)O)CCC3(C)C(=CCC4C5(C)CCC(O)C(C)(C(=O)O)C5CCC43C)C2C1(C)O (stereo not given) | nt | nt | nt | i | nt | i
O=C(CN1C(=O)CCSc2ccccc21)Nc1ccc(C(F)(F)F)cc1 | ? | 63 | i | i | i | i
COc1ccc(-c2nc3ccccc3o2)cc1NC(=O)COc1ccc(C)c(C)c1 | i | i | ? | i | i | i
O=C(Nc1ccc(Cl)c(S(=O)(=O)N2CCOCC2)c1)c1ccc(S(=O)(=O)N2CCCCC2)cc1 | nt | nt | nt | i | nt | nt
CN(C)C(=O)COC(=O)Cc1ccc(OC(=O)c2ccc(N=C(N)N)cc2)cc1 | ? | i | ? | ? | i | i
C=CC(=O)N1CCC[C@H](n2c(=O)n(-c3ccc(Oc4ccccc4)cc3)c3c(N)ncnc32)C1 | nt | nt | nt | 89µM | nt | nt
O=C1CCCC2=C1C(c1[nH]ncc1Cl)N=C(Nc1nc3ccccc3s1)N2 (stereo not given) | nt | nt | nt | i | nt | nt
Cc1cccc(N2CCN(C(=O)c3c(C)oc4ncnc(N5CCOCC5)c34)CC2)c1C | i | i | i | i | i | i
CC(=O)N/N=C/c1ccc([N+](=O)[O-])o1 | i | 68 | i | i | i | i
CCOc1ccc(/C=C(\C#N)C(=O)Nc2sc3c(c2C(=O)OC)C(C(=O)OC)CC3)cc1OC (stereo not given) | i | i | i | 10µM | i | i
